Assay results as given in ChEMBL document CHEMBL3988442, “University of Dundee, Small-Polar-MMV Screening Library” (2021).
Screen size: about 66,000 compounds; about 960 (1.5%) showed an effect of 50% or more. Shown is part of a subset that was picked to be rich in strong results.

System: Trypanosoma brucei
Assay: Trypanosoma brucei 72 hour study
Type: functional, organism-based
Parameters: scale not given: in the data most compounds retested in dose-response had high values

O=C(c1cnc(-c2ccco2)s1)N1CCCCC1Cn1cccn1 (stereo unspecified)
Percent Effect (30.3 µM, […]): -0.6425%

CN(C)C1COC2(CCN(Cc3ccc4c(c3)OCO4)CC2)C1.O=C(O)C(F)(F)F.O=C(O)C(F)(F)F (stereo unspecified)
Percent Effect (30.3 µM, […]): 39.28%

c1ccc(-c2cc(CNCCN3CCCC3)c3nnnn3c2)cc1
Percent Effect (30.3 µM, […]): 99.79%

c1ccc(-c2cc(CNCCN3CCOCC3)c3nnnn3c2)cc1
Percent Effect (30.3 µM, […]): -21.36%

c1ccc(-c2cc(CNCCCN3CCCCC3)c3nnnn3c2)cc1
Percent Effect (30.3 µM, […]): -3.089%

O=C(N1CCOCC1)N1CCc2ncnc(NC3CCC3)c2CC1.O=C(O)C(F)(F)F
Percent Effect (30.3 µM, […]): -46.89%

O=C(Cn1cccn1)Nc1ccc(N2CCCCC2)cc1
Percent Effect (30 µM, 30.03 µM): -14.86%

Cc1cccnc1[C@]1(O)CC[C@H]2CN(Cc3cccc(Cl)c3Cl)C[C@H]21.O=C(O)CC(O)(CC(=O)O)C(=O)O
Percent Effect (30.3 µM, […]): -4.562%

Cc1ccc(SC2CCCC2)c(C(=O)NCCO)c1
Percent Effect (30 µM, 30.03 µM): -19.93%

CC(C)c1nn(C)c(N(C)C)c1CNCC(O)c1cccc(F)c1 (stereo unspecified)
Percent Effect (10 µM): -45.99%

COc1ncccc1CNCc1c(C(C)C)nn(C)c1N(C)C
Percent Effect (30.3 µM, […]): 0.2022%

CC(C)c1nn(C)c(N(C)C)c1CNCC(O)c1ccccc1 (stereo unspecified)
Percent Effect (30.3 µM, […]): 9.453% | Percent Effect (10 mM, 10 mM as filed; unlikely as a test dose): -25.34%

Cc1ccc(C(O)CNCc2c(C(C)C)nn(C)c2N(C)C)cc1 (stereo unspecified)
Percent Effect (30 µM, 30.03 µM): 54.73%

COc1cccc(CNCc2c(C(C)C)nn(C)c2N(C)C)c1OC
Percent Effect (30 µM, 30.03 µM): 101.8%

COCc1ccccc1CNCc1c(C(C)C)nn(C)c1N(C)C
Percent Effect (10 µM): -17.78%

Cc1ccc(CN(CCCN2CCOCC2)Cc2[nH]cnc2C)o1.O=C(O)CC(O)(CC(=O)O)C(=O)O
Percent Effect (30.3 µM, […]): -12.11%

CN(C)CCNC(=O)C1Cc2nc(-c3ccccc3)sc2N1CC1CC1.O=C(O)C(F)(F)F (stereo unspecified)
Percent Effect (30.3 µM, […]): 23.06%

O=C(C1CCOCC1)N1CCc2onc(COc3cccnc3)c2C1.O=C(O)C(F)(F)F
Percent Effect (30.3 µM, […]): -638.1%

COc1cc(CN(C)[C@@H]2COC[C@H]2c2ccc(F)cc2)cc(OC)c1.O=C(O)CC(O)(CC(=O)O)C(=O)O
Percent Effect (30.3 µM, […]): -25.55%

Cc1ccc(N2CC[C@H]3O[C@@H](C(=O)N4CCCO4)CC[C@H]32)nn1.O=C(O)C(F)(F)F
Percent Effect (30.3 µM, […]): -45.1%

COc1ccc(CNC(=O)Nc2cccnc2N2CCCC2)cc1
Percent Effect (30.3 µM, […]): -33.31%

COc1ccc(CNC(=O)Nc2cccnc2N2CCCC2)cc1OC
Percent Effect (30.3 µM, […]): -31.53%

COc1ccc(CNC(=O)Nc2cccnc2N2CCCC2)cc1O
Percent Effect (30 µM, 30.03 µM): 51.01%

CC1CCN(CC(=O)NC2CCN(C(C)c3ccccc3)CC2)CC1.Cl (stereo unspecified)
Percent Effect (30.3 µM, […]): 21.99%

COc1ccc(CN2CCC3(CC2)CCN(c2cnn(C)c2)C3=O)cc1.O=C(O)C(F)(F)F
Percent Effect (30 µM, 30.03 µM): 29.53%

CN(Cc1n[nH]c2c1CCCC2)c1nc(C2CC2)nc2c1CCNCC2
Percent Effect (30 µM, 30.03 µM): 53.53%

CN(Cc1n[nH]c2c1CCC2)c1nc(C2CCCC2)nc2c1CNC2
Percent Effect (30 µM, 30.03 µM): -1.405%

CN(C)c1nc2c(c(N(C)Cc3n[nH]c4c3CCCC4)n1)CCNCC2
Percent Effect (30 µM, 30.03 µM): 21.59%

O=C(C1CCCN(C2CCOCC2)C1)N1Cc2ccccc2C1 (stereo unspecified)
Percent Effect (30 µM, 30.03 µM): -36.54%

O=C(CN1CCC2(CCCCC2)C1)NCC(F)(F)F
Percent Effect (30.3 µM, […]): 100.3%

CC(C)(C)C(O)CN1CCN(CC(=O)NCC(F)(F)F)CC1 (stereo unspecified)
Percent Effect (30 µM, 30.03 µM): -50.05%

O=C(CN1CCSC2(CCCCC2)C1)NCC(F)(F)F
Percent Effect (30.3 µM, […]): 27.46%

CCNC(=O)[C@@H]1C[C@H](N)CN1C(=O)c1c[nH]c2ccccc12
Percent Effect (30.3 µM, […]): -39.66%

Cc1cc2c(cc1Cl)C=CC1(CCN(CC(=O)N3CCOCC3)CC1)O2
Percent Effect (30.3 µM, […]): -3.407%

Cc1cc2c(cc1Cl)C=CC1(CCN(CC(=O)N3CCCC3)CC1)O2
Percent Effect (30.3 µM, […]): -16.81%

CCN(CC)C(=O)CN1CCC2(C=Cc3cc(Cl)c(C)cc3O2)CC1
Percent Effect (30.3 µM, […]): 99.22%

CNC(=O)N1C[C@H]2C[C@H](C(=O)NCc3cccnc3)[C@@H](C1)O2.O=C(O)C(F)(F)F
Percent Effect (30 µM, 30.03 µM): 41.37%

Cc1noc(C)c1C(=O)N1CCC(c2[nH]ncc2S(C)(=O)=O)C1 (stereo unspecified)
Percent Effect (30.3 µM, […]): -19.64%

CN(CC1CCOCC1)C(C(=O)O)c1cccc(F)c1F (stereo unspecified)
Percent Effect (30 µM, 30.03 µM): -18.13%

c1ccc(OCCCN2CCN(c3ccc4nncn4n3)CC2)cc1
Percent Effect (30 µM, 30.03 µM): 53.47%

c1ccc(CCN2CCN(c3ccc4nncn4n3)CC2)nc1
Percent Effect (30 µM, 30.03 µM): 14.18%

c1ccc(CCCN2CCN(c3ccc4nncn4n3)CC2)cc1
Percent Effect (10 µM): -24.8%

c1ccc(CCN2CCN(c3ccc4nncn4n3)CC2)cc1
Percent Effect (10 µM): -2.806%

FC(F)(F)COCCN1CCN(c2ccc3nncn3n2)CC1
Percent Effect (30 µM, 30.03 µM): 29.6%

Clc1ccccc1CCN1CCN(c2ccc3nncn3n2)CC1
Percent Effect (10 µM): 55.98%

COCCN1CCC2(CC1)CC(NC(=O)CN(C)C)c1ccccc1O2.O=C(O)C(F)(F)F.O=C(O)C(F)(F)F (stereo unspecified)
Percent Effect (30.3 µM, […]): -3.899%

CNC(=O)[C@H]1C[C@@H]2CN(C(=O)c3ccncc3)C[C@@H]2N1S(C)(=O)=O.O=C(O)C(F)(F)F
Percent Effect (30.3 µM, […]): -12.29%

Cc1cnc(N2CCc3cc(C(=O)O)c(N(C)C)nc3CC2)nc1.O=C(O)C(F)(F)F
Percent Effect (30.3 µM, […]): -16.6%

O=C(NCC1CCN(CCc2ccccc2)C1)c1cc(Cl)c[nH]1 (stereo unspecified)
Percent Effect (30 µM, 30.03 µM): -9.095%

COC(=O)c1ccc(N2CCN(C(=O)c3ccncc3)C(C)C2)cc1 (stereo unspecified)
Percent Effect (30 µM, 30.03 µM): 41.83%
